Reference: PubChem BioAssay AID1835 (Johns Hopkins Ion Channel Center, 2009)
Hit rate of the full screen: of about 2,400 compounds, about 750 (31%) were called active. This is one part of the list. Unmarked numbers belong to inactive results.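 How the source made its calls: active means median signal gain over dofetilide-blocked control wells reaching their mean plus 3 SD, so readout 1 at least 0; inactive means the rest.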

target: Voltage-gated inwardly rectifying potassium channel KCNH2 (Homo sapiens) (UniProt Q12809); experiment: modulators restoring hERG flux under dofetilide – cell-based, thallium flux, duplicate retest, dofetilide IC70, confirmation (AID 1835); settings: hERG cell line, FluxOR thallium flux, dofetilide-blocked; at 10 µM; active compounds read high
Sequence (Q12809 whole entry, looked up): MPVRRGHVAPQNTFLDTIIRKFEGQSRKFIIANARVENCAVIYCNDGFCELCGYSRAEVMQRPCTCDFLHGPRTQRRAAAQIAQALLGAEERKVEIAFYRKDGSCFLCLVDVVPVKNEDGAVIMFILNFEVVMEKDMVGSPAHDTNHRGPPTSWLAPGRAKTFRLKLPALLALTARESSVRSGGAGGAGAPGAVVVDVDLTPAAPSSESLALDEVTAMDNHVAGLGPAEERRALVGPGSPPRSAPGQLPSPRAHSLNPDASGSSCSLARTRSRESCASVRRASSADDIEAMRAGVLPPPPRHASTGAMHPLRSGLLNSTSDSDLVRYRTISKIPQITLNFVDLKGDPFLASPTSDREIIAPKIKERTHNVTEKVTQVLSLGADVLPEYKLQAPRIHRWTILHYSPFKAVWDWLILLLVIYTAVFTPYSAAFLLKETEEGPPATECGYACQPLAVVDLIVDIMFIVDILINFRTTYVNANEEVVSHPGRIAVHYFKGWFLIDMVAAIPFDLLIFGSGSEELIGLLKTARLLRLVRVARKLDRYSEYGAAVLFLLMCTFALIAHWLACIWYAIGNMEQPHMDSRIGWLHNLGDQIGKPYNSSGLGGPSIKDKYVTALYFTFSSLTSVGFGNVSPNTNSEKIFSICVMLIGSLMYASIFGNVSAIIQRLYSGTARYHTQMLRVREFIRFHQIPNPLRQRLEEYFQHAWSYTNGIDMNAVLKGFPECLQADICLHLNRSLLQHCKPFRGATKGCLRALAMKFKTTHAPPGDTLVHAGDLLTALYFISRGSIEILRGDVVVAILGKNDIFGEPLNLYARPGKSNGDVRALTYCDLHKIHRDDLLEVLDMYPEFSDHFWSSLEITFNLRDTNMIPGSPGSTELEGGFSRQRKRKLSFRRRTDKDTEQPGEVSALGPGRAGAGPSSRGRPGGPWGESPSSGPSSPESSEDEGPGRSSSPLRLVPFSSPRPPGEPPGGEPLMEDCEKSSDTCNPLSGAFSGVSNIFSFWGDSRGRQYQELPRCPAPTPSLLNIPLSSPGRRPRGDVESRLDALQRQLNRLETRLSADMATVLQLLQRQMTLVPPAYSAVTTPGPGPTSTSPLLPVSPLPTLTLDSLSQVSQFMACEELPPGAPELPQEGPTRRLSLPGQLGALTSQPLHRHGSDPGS

| Compound | activity increase over dofetilide control, less the hit threshold |
| --- | --- |
| CNC(=S)N/N=C/c1cc(Br)cc(Br)c1O | -3% |
| Cc1c(-c2ccn[nH]2)cc(NC(=O)c2ccc(Cl)cc2)c(=O)n1N | 7% (active) |
| Oc1c(Br)cc(Br)cc1C=Nc1cccc2ncccc12 | -7% |
| COc1ccccc1Cn1c(=S)[nH]c2ccc(Br)cc2c1=O | 6% (active) |
| O=C(NC(=S)N1CCCCCC1)c1ccc(Cl)cc1Cl | 11% (active) |
| CCN1CCN(CC(=O)c2ccc(OC)cc2)CC1 | -17% |
| COC(=O)c1sc(NC(=S)NC(=O)c2ccccc2C)nc1C | 26% (active) |
| COc1ccc(OC)c(NC(=O)C(=S)NC2CCCCC2)c1 | -2% |
| COc1nnc(-c2ccc(C)c(S(=O)(=O)NC(C)(C)CO)c2)c2ccccc12 | -17% |
| COc1cc(C2C(C#N)=C(N)Oc3c2ccc2ccccc32)ccc1OCC(=O)Nc1ccc(C)cc1 (stereo not drawn) | -19% |
| CC(C)(C)NC(=O)C(=O)NNC(=O)c1cccc(Br)c1 | 35% (active) |
| CC(C)CSC1=NSC2=NC(=O)/C(=C\c3ccccc3)C(=N)N12 | 32% (active) |
| Cc1ccccc1Cn1c(O)c(N=NC(=S)Nc2ccccc2F)c2ccccc21 | 6% (active) |
| Cc1ccc(-n2nc(C)c3c2OC(N)=C(C#N)C3c2ccoc2)cc1 (stereo not drawn) | -19% |
| CCSC(=S)c1c(C)[nH]n(-c2ccccc2)c1=O | -19% |
| O=c1c(C(c2ccc(O)cc2)c2c(O)nc3n(c2=O)CCS3)c(O)nc2n1CCS2 | 3% (active) |
| CCCCNC(=S)NNC(=O)c1ccc2c(c1)OCO2 | -13% |
| COC(=O)/C=C1\S/C(=N/N=C/c2ccco2)NC1=O | -10% |
| Clc1ccc(Nc2ccc(Cl)nn2)cc1 | -6% |
| Cc1nonc1OCCNc1ccc([N+](=O)[O-])cc1 | -2% |
| COc1ccc(NC(=O)c2ccccc2SC)cc1OC | -18% |
| CC(C)Cn1c(=S)[nH]c2cc(Cl)ccc21 | 5% (active) |
| CCOC(=O)/C(C)=N/NC(=O)c1cccc([N+](=O)[O-])c1 | 3% (active) |
| O=C(NC(=S)N1CCCC1)c1ccc(Cl)cc1 | 0% |
| CCOC(=O)N1CCN(C(=O)CCn2c(=S)[nH]c3ccsc3c2=O)CC1 | -6% |
| CC(C)(C)NC(=O)C(=O)NNC(=O)c1ccccc1 | -5% |
| CCCSc1cc(NCCOC(C)=O)c([N+](=O)[O-])c2nonc12 | -13% |

| Compound | activity increase over dofetilide control, less the hit threshold |
| --- | --- |
| O=C(NC(=S)Nc1ccccc1N1CCCC1)c1ccc(-c2cccc([N+](=O)[O-])c2)o1 | -6% |
| CC(C)COc1ccc(-c2nn(-c3ccccc3)cc2C(=O)Nc2nccs2)cc1 | 20% (active) |
| Cc1ccc(C(C)NC(=O)C2CCCC2)cc1C (stereo not drawn) | 4% (active) |
| COC(=O)c1c(NC(=O)CN2CCOCC2)sc2c1CCC(C)C2 (stereo not drawn) | -13% |
| CC1(C)Cc2c(ccc3ccccc23)C2=C(C(=O)N3CCCC3)C(=O)C(=O)N21 | -16% |
| COc1ccc(NC(=O)C(=O)NNC(=O)C(C)Oc2ccc(Cl)cc2Cl)cc1 (stereo not drawn) | 59% (active) |
| COc1cc(NC(=O)c2ccccc2OCc2ccccc2)cc(OC)c1OC | -16% |
| O=C(O)C1C2CCC(O2)C1C(=O)Nc1ccc(F)c(Cl)c1 (stereo not drawn) | -7% |
| CC1(C)CC(=O)c2c(nn(-c3ccccc3)c2-c2ccncc2)C1 | -7% |
| CC(=O)c1c(N2CCN(Cc3ccccc3)CC2)[nH]c(-c2ccccc2)nc1=S | 15% (active) |
| CN(C(=S)NC(=O)c1ccc(Cl)cc1)C1CCCCC1 | -3% |
| C=CCNC(=O)COc1ccc(Oc2ccccc2)cc1 | -6% |
| Cc1ccc(-c2noc(CCC(=O)NC3CCCC3)n2)cc1 | -7% |
| C=C(C)Cc1c(C)nc(-c2ccccc2)[nH]c1=O | -19% |
| Cc1nn(-c2ccccc2)c(N2CCCC2)c1/C=N/O | -16% |
| C=CCn1c(O)c(N=NC(=S)Nc2ccccc2F)c2cc(S(=O)(=O)N3CCOCC3)ccc21 | 0% |
| CCc1ccc(NC(=O)C(=O)NNC(=O)c2cccs2)cc1 | 61% (active) |
| O=C1C(=Cc2cccn2-c2ccc(O)cc2)C(=O)c2ccccc21 | -18% |
| Cc1ccc2[nH]c3c(c2c1)CNCC3 | -15% |
| COc1cccc(N2CCN(CC(=O)NC(=O)NCc3ccco3)CC2)c1 | -9% |
| COc1ccccc1C(=O)NC(=S)NNC(=O)c1sc2ccccc2c1Cl | -18% |
| O=C(c1cc2c(s1)-c1ccccc1OC2)N1CCCC1 | 0% |
| Cc1nc(-c2nc(-c3c(C(=O)NNC(=O)c4ccc(Cl)cc4)noc3C)cs2)cs1 | -17% |
| COCCCn1c(=S)[nH]c2sc3c(c2c1=O)CCCC3 | 29% (active) |
| Cc1ccc(-c2nc(CSCC(=O)N3CCOCC3)c(C)o2)cc1 | -9% |
| CC(=O)Cn1c(=O)c2c(nc3n2CCCN3Cc2ccccc2)n(C)c1=O | -13% |
